Structures are written as SMILES.

The test system of the first experiment is XIP peptide (Xip251-270). Briefly: compounds binding XIP fragment 251-270 – biochemical, small-molecule microarray, fluorescence 635/667 nm, 0.5 µg/mL protein, primary screen (AID 1183). To be noted: fluorescence 635 nm, higher = more signal.
`COC(=O)[C@H](C)NC(=O)CCC1CC(OC(=O)NCCc2ccc(F)cc2)CC2(CCCC(COC(=O)NCCC(C)C)O2)O1` (stereo not given in full): the composite z-score worked out at 0.74.

For `COC(=O)[C@H](C)NC(=O)CCC1CC(OC(=O)NCc2ccc3c(c2)OCO3)CC2(CCCC(COC(=O)NCC(c3ccccc3)c3ccccc3)O2)O1` (stereo not given in full), the composite z-score came out at 0.699.

For the compound `COC(=O)CC=C[C@@H](C)[C@@H](C=NOCC[C@@H]1C=C[C@H](OC(C)=O)[C@@H](COC(C)=O)O1)OC`, the composite z-score is 0.239.

Regarding `COC(=O)[C@H]1[C@@H](O)[C@@]2(O)c3ccccc3O[C@@]2(c2ccccc2)[C@@H]1c1ccccc1`, the composite z-score is -0.028.

System in another experiment: not listed separately
Briefly: blood-stage malaria parasite viability loss – strain 3D7, DAPI fluorescence, 100 nL, primary screen (AID 1184).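 Note: parasites grown inside human red blood cells in medium with human serum.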 To be noted: P. falciparum 3D7 growth, 3 d, higher = more signal.
`O=C1C=C[C@@H](O)[C@@H]2[C@@H]3C(=O)N(c4ccc(F)cc4F)C(=O)[C@@H]3CC[C@@H]12` came in with a z-score of 0.262.

Compound `COc1cccc([C@H]2Oc3ccc(OC)cc3C(=NOC[C@@H](O)[C@H]3O[C@@H]4OC(C)(C)O[C@@H]4[C@H]3O)[C@@H]2O)c1` returned a z-score of 0.187.

Turning to `COCCNC(=O)OCC1CCCC2(CC(OC(=O)NCc3ccc4c(c3)OCO4)CC(CCC(=O)N[C@@H](C)C(=O)OC)O2)O1` (stereo not given in full), the z-score is -2.

Consider `CCOC(=O)[C@H](CC(C)C)NC(=O)CCC1CC(OC(=O)NCc2cccc3ccccc23)CC2(CCCC(COC(=O)NCC3CCCCC3)O2)O1` (stereo not given in full), for which the z-score is -2.01.

As for `CON=C1[C@H]2CCn3c(=O)n(-c4ccccc4)c(=O)n3[C@H]2[C@H](O)[C@@H]2O[C@H]12`, the z-score was -0.573.

In the case of `Cc1cc2c(nc1C)CCCN2CC(O)CN1CCCc2nc(C)c(C)cc21`, the z-score was -0.958.

For `CCc1cc2c(nc1CC)CCN(CCC(C)=NOC[C@H]1O[C@H](c3ccccc3)C=C[C@@H]1Oc1ccc(OC)cc1)C2`, the z-score is -1.63.

Consider `CO[C@H]1COC(=O)CC=C[C@H](C)[C@@H](OC)COC(=O)[C@@H](C)COC(=O)CC=C[C@@H]1C`, for which the z-score is -0.276.

For the compound `CO[C@H]1COC(=O)[C@@H](C)COC(=O)[C@H](COCc2ccccc2)NC(=O)CC=C[C@H]1C`, the z-score was -0.386.

Turning to `Cc1ccc(S(=O)(=O)N[C@H]2COC(=O)CC=C[C@H](C)[C@@H](NS(=O)(=O)c3ccc(C)cc3)COC(=O)CC=C[C@@H]2C)cc1`, the z-score was -0.304.

`CCOC(=O)[C@H](CC(C)C)NC(=O)CCC1CC(OC(=O)NCc2cccc3ccccc23)CC2(CCCC(COC(=O)NCc3ccncc3)O2)O1` (stereo not given in full): the z-score is -0.652.

As for `CCN1C(=O)[C@H]2[C@H]3[C@H](O)[C@H](O)CC(=NO[C@@H](C)c4cn([C@H](CO)Cc5ccccc5)nn4)[C@@H]3CC[C@H]2C1=O`, the z-score was 0.032.

As for `CC(C)CON=C1C[C@@H](O)[C@@H](O)[C@@H]2[C@@H]3C(=O)N(c4cccc(Oc5ccccc5)c4)C(=O)[C@@H]3CC[C@@H]12`, the z-score was found to be 0.299.

With `CCC=CCCC(OC(=O)c1ccc(Br)cc1)C1=CCCCC1=O` (stereo not given), the z-score is -0.713.

In the case of `Cc1cc2c(nc1C)CCCCN2CC(C)ON=C1[C@H]2CCn3c(=O)n(-c4ccccc4)c(=O)n3[C@H]2[C@H](O)[C@@H]2O[C@H]12` (stereo not given in full), the z-score was -1.94.

For `COc1ccc(COC(=O)NN=C2C[C@@H](O)[C@@H](O)[C@@H]3[C@@H]4C(=O)N(c5cccc(Oc6ccccc6)c5)C(=O)[C@@H]4CC[C@@H]23)cc1`, the z-score is -0.374.

With `CC(C)CON=C1C[C@@H](O)[C@@H](O)[C@@H]2[C@@H]3C(=O)N(Cc4ccc5c(c4)OCO5)C(=O)[C@@H]3CC[C@H]12`, the z-score was -0.613.

As for `CCOC(=O)[C@H](CC(C)C)NC(=O)CCC1CC(OC(=O)NCc2ccc3c(c2)OCO3)CC2(CCCC(COC(=O)NCC(c3ccccc3)c3ccccc3)O2)O1` (stereo not given in full), the z-score is -0.11.

As to `COC(=O)[C@H](C)NC(=O)CCC1CC(OC(=O)NCc2ccc3c(c2)OCO3)CC2(CCCC(COC(=O)NCC3CCCCC3)O2)O1` (stereo not given in full), the z-score was -1.87.

Take `CCOC(=O)[C@H](CC(C)C)NC(=O)CCC1CC(OC(=O)NCc2cccc3ccccc23)CC2(CCCC(COC(=O)NCCCN3CCCC3=O)O2)O1` (stereo not given in full): the z-score was -1.92.

For `O=C1[C@H]2[C@H]3[C@H](O)[C@H](O)CC(=NOC[C@@H](O)COCc4ccco4)[C@@H]3CC[C@H]2C(=O)N1C[C@@H]1CCCO1`, the z-score worked out at 0.965.

For `C[C@@H](c1ccccc1)N1C(=O)[C@H]2[C@H]3[C@H](O)[C@H](O)CC(=NO[C@@H]4O[C@H](CO)[C@@H](O)[C@H](O)[C@H]4O)[C@H]3CC[C@H]2C1=O`, the z-score is -0.648.

Compound `COC(=O)CC=C[C@@H](C)[C@@H](C=NO[C@H](C)c1cn([C@@H]2COC[C@H]2O)nn1)NS(=O)(=O)c1ccc(C)cc1` returned a z-score of 0.781.

Take `COC(=O)NCC=Cc1nc(CCCO)co1`: the z-score came out at 0.316.

Consider `CON=C(C)CCC(=O)OC[C@H]1O[C@H](c2ccccc2)C=C[C@@H]1Oc1ccc(OC)cc1`, for which the z-score was -0.442.

`CC(C)=CCCC(C)=CCON=C1C[C@@H](O)[C@@H](O)[C@@H]2[C@@H]3C(=O)N(c4ccc(F)cc4F)C(=O)[C@@H]3CC[C@H]12` came in with a z-score of 0.0436.

`COc1cccc([C@H]2Oc3ccc(OC)cc3C(=NOC[C@@H](O)COCc3ccco3)[C@@H]2O)c1` came in with a z-score of 0.563.

`O=c1n(Cc2cc3c(cc2Cl)OCO3)c(=O)n2n1CC[C@@H]1C(=NOCc3ccccc3)[C@H]3O[C@H]3[C@@H](O)[C@@H]12`: the z-score is 0.0783.

Regarding `COc1ccc(O[C@H]2C=C[C@@H](c3ccccc3)O[C@@H]2COC(=O)CCC(C)=NO[C@@H]2O[C@H](COC(C)=O)[C@@H](OC(C)=O)[C@H](OC(C)=O)[C@H]2OC(C)=O)cc1`, the z-score was -0.0102.

The compound `COc1ccc(O[C@H]2C=C[C@@H](c3ccccc3)O[C@@H]2COC(=O)CCC(C)=NOC[C@@H](O)[C@H]2O[C@@H]3OC(C)(C)O[C@@H]3[C@H]2O)cc1` yielded a z-score of 0.651.

`CC(C)=NO[C@H](C)c1cn([C@H](CO)Cc2ccccc2)nn1` came in with a z-score of 0.28.

On to `O=C1[C@H]2[C@H]3[C@H](O)[C@H](O)CC(=NOCc4ccccc4)[C@@H]3CC[C@H]2C(=O)N1C[C@@H]1CCCO1`, for which the z-score was -0.0671.

For the compound `COC(=O)[C@H](C)NC(=O)CCC1CC(OC(=O)NCCc2ccc(F)cc2)CC2(CCCC(COC(=O)NCCC(C)C)O2)O1` (stereo not given in full), the z-score was -0.861.

Regarding `COC(=O)[C@H](C)NC(=O)CCC1CC(OC(=O)NCc2ccc3c(c2)OCO3)CC2(CCCC(COC(=O)NCC(c3ccccc3)c3ccccc3)O2)O1` (stereo not given in full), the z-score is -1.77.

As for `COC(=O)CC=C[C@@H](C)[C@@H](C=NOCC[C@@H]1C=C[C@H](OC(C)=O)[C@@H](COC(C)=O)O1)OC`, the z-score came to 1.13.

Take `COC(=O)[C@H]1[C@@H](O)[C@@]2(O)c3ccccc3O[C@@]2(c2ccccc2)[C@@H]1c1ccccc1`: the z-score is -1.87.
